Test results from PubChem BioAssay.
Active and inactive are the calls of the source.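 How the source made its calls: active means thallium flux through the channel raised or lowered by more than 3 SD from vehicle-only wells, actives on both sides; inactive means the rest.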

Experiments:
Experiment in all cases: BK channel mutant inhibitors and activators – cell-based, U2OS BacMam, thallium flux, beta subunits, selectivity assay, profiling panel (AID 1259406);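 further: initial slope of Thallos dye fluorescence rise after thallium is added; log ratio against the mean of 0.3% DMSO vehicle wells on the same plate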
F380Y = details: U2OS BacMam BK variants, at 30 µM
F380Y/beta1 = details: U2OS BacMam BK variants, at 30 µM
F380Y/beta2Delta = details: U2OS BacMam BK variants, at 30 µM
F380Y/beta4 = details: U2OS BacMam BK variants, at 30 µM
[1] = biological target: Calcium-activated potassium channel subunit alpha-1 (Homo sapiens) + Leucine-rich repeat-containing protein 26 (Homo sapiens) (UniProt Q12791+Q2I0M4); details: U2OS BacMam BK variants, F380Y/Slo1WT/gamma1, at 30 µM
R275C = details: U2OS BacMam BK variants, at 30 µM
R275C/beta1 = details: U2OS BacMam BK variants, at 30 µM
R275C/beta2Delta = details: U2OS BacMam BK variants, at 30 µM
R275C/beta4 = details: U2OS BacMam BK variants, at 30 µM
R275C/Slo1WT/beta2 = details: U2OS BacMam BK variants, at 30 µM

Measured: log fold change Tl+ flux

Chain of Calcium-activated potassium channel subunit alpha-1 (Homo sapiens) + Leucine-rich repeat-containing protein 26 (Homo sapiens) (Q2I0M4 whole entry, looked up, one chain of several): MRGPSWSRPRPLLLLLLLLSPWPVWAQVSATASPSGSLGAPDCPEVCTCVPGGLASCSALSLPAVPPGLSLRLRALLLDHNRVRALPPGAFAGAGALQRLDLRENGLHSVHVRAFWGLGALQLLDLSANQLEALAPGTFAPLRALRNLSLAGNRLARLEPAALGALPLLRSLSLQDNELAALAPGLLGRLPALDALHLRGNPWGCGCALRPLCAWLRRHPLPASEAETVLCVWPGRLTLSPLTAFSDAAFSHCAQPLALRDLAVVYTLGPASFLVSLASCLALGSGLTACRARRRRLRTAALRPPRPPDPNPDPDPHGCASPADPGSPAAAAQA

O=C(Nc1ccc(Cl)cc1)c1cnccc1C(F)(F)F
inactive: F380Y 0.0622 | F380Y/beta1 0.0187 | F380Y/beta2Delta 0.066 | F380Y/beta4 0.0347 | [1] -0.0423 | R275C 0.0193 | R275C/beta1 0.0288 | R275C/beta2Delta -0.00135 | R275C/beta4 0.0311 | R275C/Slo1WT/beta2 -0.0457

O=C1CSCC(=O)N1c1csc(C(F)(F)F)c1-c1ccccc1
inactive: F380Y -0.0223 | F380Y/beta2Delta -0.00325 | F380Y/beta4 0.0035 | [1] 0.0169 | R275C 0.0132 | R275C/beta2Delta 0.0241 | R275C/Slo1WT/beta2 -0.00785
active: F380Y/beta1 0.0869 | R275C/beta1 0.122 | R275C/beta4 0.11

CCOC(=O)c1ccc(OCC#Cc2ccc(C(F)(F)F)cn2)cc1
inactive: F380Y -0.0256 | F380Y/beta1 -0.0209 | F380Y/beta2Delta -0.0279 | F380Y/beta4 -0.0657 | [1] -0.0262 | R275C -0.0775 | R275C/beta1 -0.0424 | R275C/beta2Delta -0.0497 | R275C/beta4 -0.0346 | R275C/Slo1WT/beta2 -0.0412

O=C(Cn1ccc(C(F)(F)F)n1)c1ccc(Cl)cc1
inactive: F380Y 0.0102 | F380Y/beta1 0.0189 | F380Y/beta2Delta -0.0159 | F380Y/beta4 0.0229 | [1] -0.00441 | R275C 0.00925 | R275C/beta1 0.0122 | R275C/beta2Delta -0.0132 | R275C/beta4 0.0276 | R275C/Slo1WT/beta2 0.0269

CC(C)C1COC(c2cccc(C3=NC(C(C)C)CO3)n2)=N1 (stereo not given)
inactive: F380Y -0.0154 | F380Y/beta1 0.0433 | F380Y/beta2Delta 0.00332 | F380Y/beta4 0.0308 | [1] 0.0138 | R275C -0.00894 | R275C/beta1 0.00883 | R275C/beta2Delta -0.00732 | R275C/beta4 -0.00827 | R275C/Slo1WT/beta2 0.043

O=C(O)c1cccc(CSc2cccs2)c1
inactive: F380Y 0.0692 | F380Y/beta1 0.0279 | F380Y/beta2Delta 0.0398 | F380Y/beta4 0.000664 | [1] 0.0207 | R275C 0.0115 | R275C/beta1 0.0346 | R275C/beta2Delta 0.018 | R275C/beta4 0.0269 | R275C/Slo1WT/beta2 0.0372

CC(C)n1c(SCC(=O)c2ccccc2)nc2cc(Cl)ccc21
inactive: F380Y -0.0377 | F380Y/beta1 -0.0145 | F380Y/beta2Delta -0.0247 | R275C/beta4 -0.0424
active: F380Y/beta4 -0.709 | [1] -1.05 | R275C -0.667 | R275C/beta1 -0.35 | R275C/beta2Delta -0.0838 | R275C/Slo1WT/beta2 -0.173

CSC(NCc1cccnc1)=C(C#N)S(=O)(=O)c1ccc(Cl)cc1
inactive: F380Y 0.0268 | F380Y/beta1 0.0532 | F380Y/beta2Delta 0.0758 | F380Y/beta4 0.000772 | [1] 0.0179 | R275C 0.0549 | R275C/beta1 0.0793 | R275C/beta4 0.0736 | R275C/Slo1WT/beta2 0.0289
active: R275C/beta2Delta 0.0872

Cn1ncc2ccccc2c1=O
inactive: F380Y 0.0178 | F380Y/beta1 0.0239 | F380Y/beta2Delta 0.0287 | F380Y/beta4 0.0126 | [1] -0.0763 | R275C -0.0283 | R275C/beta1 -0.0396 | R275C/beta2Delta 0.0689 | R275C/beta4 -0.014 | R275C/Slo1WT/beta2 0.00701

O=C(Nc1ccccc1)OCc1cc(-c2ccccc2)c(C(F)(F)F)s1
inactive: F380Y -0.0321 | F380Y/beta1 -0.0201 | F380Y/beta2Delta -0.0141 | R275C/beta2Delta 0.0124 | R275C/beta4 -0.0566 | R275C/Slo1WT/beta2 -0.0586
active: F380Y/beta4 -0.21 | [1] -0.173 | R275C -0.0877 | R275C/beta1 -0.141

NC(=O)c1nnn(-c2ccc([N+](=O)[O-])cc2)c1-c1ccccc1
inactive: F380Y 0.0114 | F380Y/beta1 -0.0124 | F380Y/beta2Delta 0.0187 | F380Y/beta4 0.0444 | [1] 0.0451 | R275C -0.0124 | R275C/beta1 -0.0135 | R275C/beta2Delta 0.0277 | R275C/beta4 0.0182 | R275C/Slo1WT/beta2 -0.00577

Cc1nn(-c2ccccc2)nc1C(=O)NNC(=O)CSCc1cccc2ccccc12
inactive: F380Y 0.029 | F380Y/beta1 0.0449 | F380Y/beta2Delta 0.0266 | F380Y/beta4 -0.00465 | [1] -0.0205 | R275C 0.0152 | R275C/beta1 0.0429 | R275C/beta2Delta -0.0226 | R275C/Slo1WT/beta2 0.0123
active: R275C/beta4 0.097

Clc1ccc(-c2nc(-c3cnccn3)no2)cc1
inactive: F380Y -0.0251 | F380Y/beta1 0.0188 | F380Y/beta2Delta -0.00983 | F380Y/beta4 0.0205 | [1] -0.00021 | R275C 0.00752 | R275C/beta1 -0.0226 | R275C/beta2Delta 0.0101 | R275C/beta4 0.00987 | R275C/Slo1WT/beta2 0.0471

O=C(O)c1ccccc1C(=O)NCc1ccccc1OC(F)(F)F
inactive: F380Y -0.05 | F380Y/beta1 -0.0181 | F380Y/beta2Delta -0.0248 | F380Y/beta4 0.0063 | [1] -0.076 | R275C -0.0155 | R275C/beta1 -0.0505 | R275C/beta2Delta -0.0385 | R275C/beta4 -0.0255 | R275C/Slo1WT/beta2 0.0015

Cc1[nH]n(-c2c(Cl)cc(C(F)(F)F)cc2Cl)c(=O)c1N=Nc1ccccc1
inactive: F380Y 0.0138 | F380Y/beta1 0.00301 | F380Y/beta2Delta 0.00886 | F380Y/beta4 0.0101 | [1] -0.0146 | R275C -0.0246 | R275C/beta1 0.00755 | R275C/beta2Delta 0.0171 | R275C/beta4 -0.0209 | R275C/Slo1WT/beta2 -0.029

CCOC(=O)C1CCC(C(=O)OCC)N1C(=O)Nc1ccc(Cl)cc1 (stereo not given)
inactive: F380Y 0.046 | F380Y/beta1 0.00842 | F380Y/beta2Delta 0.0313 | F380Y/beta4 -0.0525 | [1] -0.0039 | R275C 0.0639 | R275C/beta1 0.0271 | R275C/beta2Delta 0.0385 | R275C/beta4 0.0217 | R275C/Slo1WT/beta2 -0.00903

N#CC(=Cc1cccs1)C(N)=O
inactive: F380Y 0.0135 | F380Y/beta1 0.00229 | F380Y/beta2Delta 0.0332 | F380Y/beta4 -0.0391 | [1] -0.00699 | R275C 0.00755 | R275C/beta1 -0.00113 | R275C/beta2Delta 0.0185 | R275C/beta4 0.00837 | R275C/Slo1WT/beta2 -0.0032

O=C(CCn1nc(-c2ccc(F)cc2)ccc1=O)NCc1ccccc1
inactive: F380Y 0.0369 | F380Y/beta1 0.0341 | F380Y/beta2Delta 0.06 | F380Y/beta4 -0.00672 | [1] 0.0366 | R275C 0.021 | R275C/beta1 0.0385 | R275C/beta2Delta 0.0213 | R275C/beta4 0.037 | R275C/Slo1WT/beta2 0.000143

O=C(C(=NN=Cc1ccc2c(c1)OCO2)c1ccccc1)c1ccccc1
inactive: F380Y -0.0112 | F380Y/beta1 -0.00905 | F380Y/beta2Delta -0.0268 | F380Y/beta4 -0.0584 | [1] -0.0678 | R275C/beta2Delta 0.000499 | R275C/Slo1WT/beta2 -0.0825
active: R275C -0.163 | R275C/beta1 -0.3 | R275C/beta4 -0.138

NC(=NOC(=O)Nc1cccc(Cl)c1)c1ccno1
inactive: F380Y -0.00531 | F380Y/beta1 0.0032 | F380Y/beta2Delta 0.0232 | F380Y/beta4 0.000547 | [1] 0.0155 | R275C -0.025 | R275C/beta1 -0.0193 | R275C/beta2Delta 0.00772 | R275C/beta4 0.0126 | R275C/Slo1WT/beta2 0.0133

O=C(CSCc1csc2ccccc12)NCc1ccc2c(c1)OCO2
inactive: F380Y -0.00508 | F380Y/beta1 -0.0221 | F380Y/beta2Delta -0.0281 | F380Y/beta4 -0.0396 | R275C -0.0377 | R275C/beta1 -0.0155 | R275C/beta2Delta -0.0321 | R275C/beta4 -0.0151 | R275C/Slo1WT/beta2 -0.0571
active: [1] -0.13

Cc1ccc(S(=O)(=O)N2Cc3ccccc3C(C)CC23CCCCC3)cc1 (stereo not given)
inactive: F380Y -0.0732 | F380Y/beta1 -0.033 | F380Y/beta2Delta -0.0539 | [1] -0.0898 | R275C/beta2Delta -0.0411 | R275C/beta4 -0.0534 | R275C/Slo1WT/beta2 0.009
active: F380Y/beta4 -0.175 | R275C -0.0799 | R275C/beta1 -0.119

COc1ccc(CCN=Cc2ccccn2)cc1OC
inactive: F380Y -0.038 | F380Y/beta1 0.0306 | F380Y/beta2Delta 0.00295 | F380Y/beta4 -0.00225 | [1] -0.032 | R275C -0.0485 | R275C/beta1 -0.0399 | R275C/beta2Delta -0.0772 | R275C/beta4 -0.0204 | R275C/Slo1WT/beta2 -0.00322

COC(=O)C(O)(c1ccc(NC(=O)c2ccc(Cl)c(Cl)c2)cc1)C(F)(F)F (stereo not given)
active: F380Y/beta1 0.0948 | F380Y/beta4 0.112 | R275C 0.0903 | R275C/beta1 0.216 | R275C/beta2Delta 0.0948 | R275C/beta4 0.263
inactive: F380Y -0.0296 | F380Y/beta2Delta -0.0715 | [1] 0.0984 | R275C/Slo1WT/beta2 0.0206

CN(Cc1nnc(-c2ccc3ccccc3c2)o1)c1nnc(C(F)(F)F)s1
inactive: F380Y 0.00202 | F380Y/beta1 0.0221 | F380Y/beta2Delta 0.0123 | F380Y/beta4 -0.0118 | [1] -0.0041 | R275C 4.3e-05 | R275C/beta1 -0.0299 | R275C/beta2Delta -0.000282 | R275C/beta4 -0.0251 | R275C/Slo1WT/beta2 0.0181

CC12CC=C(C#N)C1(C)CC=C2C#N (stereo not given)
inactive: F380Y 0.0296 | F380Y/beta1 0.00573 | F380Y/beta2Delta 0.0262 | F380Y/beta4 0.00555 | [1] 0.0366 | R275C -0.017 | R275C/beta1 0.0163 | R275C/beta2Delta -0.011 | R275C/beta4 0.0134 | R275C/Slo1WT/beta2 -0.00417

CCN1CCC(O)(C#Cc2ccccc2)CC1
inactive: F380Y -0.00462 | F380Y/beta1 0.0157 | F380Y/beta2Delta -0.0113 | F380Y/beta4 -0.0547 | [1] 0.00398 | R275C -0.00643 | R275C/beta1 0.0179 | R275C/beta2Delta 0.0235 | R275C/beta4 -0.01 | R275C/Slo1WT/beta2 0.0236

CCOC(=O)NN=C(C)C(C)=NNC(=O)OCC
inactive: F380Y -0.0316 | F380Y/beta1 -0.0656 | F380Y/beta2Delta -0.0255 | F380Y/beta4 -0.0305 | [1] -0.00664 | R275C -0.0333 | R275C/beta1 -0.0653 | R275C/beta2Delta -0.00622 | R275C/beta4 -0.0094 | R275C/Slo1WT/beta2 0.0167

Cc1nn(Cc2nnc(-c3cc(C(F)(F)F)cc(C(F)(F)F)c3)o2)c(C)c1Br
inactive: F380Y -0.000532 | F380Y/beta1 -0.0352 | F380Y/beta2Delta -0.0793 | F380Y/beta4 -0.0305 | [1] -0.0495 | R275C -0.0117 | R275C/beta1 -0.0379 | R275C/beta2Delta -0.0199 | R275C/beta4 0.00363 | R275C/Slo1WT/beta2 0.0313
